For part of these data: Potency and affinity values are given separately.
What was measured:
Staphylococcus aureus = assay: Antibacterial activity against Staphylococcus aureus MRSA ATCC 43300 (CO-ADD:GP_020); MIC in CAMBH media using NBS plates, by Resazurin F(560/590); type: functional; settings: Concentration 20 uM, ASSAY_TEST Inhibition of Bacterial Growth, detection method Resazurin, Fluorescence (ex560/em590), MEDIA CAMHB, plate type 384well, CORNING #3640, time 18 hr
Acinetobacter baumannii = assay: Antibacterial activity against Acinetobacter baumannii ATCC 19606 (CO-ADD:GN_034); MIC in CAMBH media using NBS plates, by Resazurin F(560/590); type: functional; settings: Concentration 20 uM, ASSAY_TEST Inhibition of Bacterial Growth, detection method Resazurin, Fluorescence (ex560/em590), MEDIA CAMHB, plate type 384well, CORNING #3640, time 18 hr
Escherichia coli = assay: Antibacterial activity against Escherichia coli ATCC 25922 (CO-ADD:GN_001); MIC in CAMBH media using NBS plates, by Resazurin F(560/590); type: functional; settings: Concentration 20 uM, ASSAY_TEST Inhibition of Bacterial Growth, detection method Resazurin, Fluorescence (ex560/em590), MEDIA CAMHB, plate type 384well, CORNING #3640, time 18 hr
Klebsiella pneumoniae = settings: Concentration 20 uM; ASSAY_TEST Inhibition of Bacterial Growth; detection method Absorption (OD600); MEDIA CAMHB; plate type 384well; NBS; CORNING #3640; time 18 hr
Candida albicans = settings: 20 µM
Cryptococcus neoformans = settings: Concentration 20 uM; ASSAY_TEST Inhibition of Fungal Growth; detection method Resazurin; Absorption (OD600-OD570); plate type 384well; NBS; CORNING #3640

Compound	Inhibition (Staphylococcus aureus) [%]	Inhibition (Acinetobacter baumannii) [%]	Inhibition (Escherichia coli) [%]	Inhibition (Klebsiella pneumoniae) [%]	Inhibition (Candida albicans) [%]	Inhibition (Cryptococcus neoformans) [%]
OC(COc1ccccc1)CN1CCN(c2ccccc2)CC1 (stereo unspecified)	6.47	-11.62	3.6	14.06	0.81	-11.95
Brc1ccc(/N=N/c2ccc3ccccc3n2)cc1	10.21	4.06	-16.68	5.4	5.16	43.68
NC(CC(=O)Nc1cc(C(F)(F)F)ccc1Cl)=NO	9.76	-1.74	-6.61	22.22	3.79	-11.78
CC(=O)Nc1ccc(S(=O)(=O)N/N=c2/sc3ccccc3n2C)cc1N	12.5	3.99	3.58	3.38	-0.64	-8.3
O=C1NC(=O)C(Cc2ccccc2)(c2cccnc2)N1 (stereo unspecified)	33.81	2.65	15.22	9.85	7.24	16.94
CN1C(=O)CC2(C)C1=CCc1scnc12 (stereo unspecified)	8.85	8.37	0.52	4.25	2.6	-1.43
CC(=O)Nc1cccc(NC(C)=O)n1	23.71	-5.95	17.6	13.05	-2.4	-1.6
CN1CCC(=C(c2ccc(Cl)cc2)c2ccccn2)CC1.O=C(O)/C=C\C(=O)O [CYCLIRAMINE MALEATE]	6.43	-10.18	9.66	13.03	1.65	-5.61
O=C(Nc1cccc([N+](=O)[O-])c1)c1cc2ccccc2cc1O	-1.88	-9.44	23.78	3.58	12.7	-10.5
Cc1cccnc1N=C(S)Nc1ncccc1C	10.58	20.87	9.06	23.76	3.55	-10.6
CN(C)c1ccc(/N=N\c2cccc3ccoc23)cc1	-15.18	-4.75	-16.41	-3.95	3.86	-4.24
OCC1(CO)CC2(C1)CC(CO)(CO)C2	5.83	-10.2	9.77	7.41	-2	1.54
CC12CCC(C1)C(C)(C)C2OC(=O)c1ccccc1C(=O)O (stereo unspecified)	7.81	-7.81	-3.09	22.55	4.22	-18.67
NC(=O)c1nc2c([nH]c1=O)CCCC2	15.95	-15.59	13.49	-0.68	-0.94	-4.35
CCOC(=O)Cn1nc2oc(=O)c(CCN3CCN(c4ccccc4OC)CC3)c(C)c2c1C	17.7	-3.04	11.66	16.06	2.37	-3.33
Cc1cc(=O)[nH]c(N)n1	9.55	-6.26	2.4	1.73	3.77	-0.62
CCCCCC(=O)N1CCCCC1	5.23	-9.77	7.04	14.07	3.39	2.22
O=[N+]([O-])c1cccnc1Oc1cccnc1	16.25	-14.38	11.2	9.34	-2.59	-10.27
Cc1ccccc1OCC(O)CN1CCN(c2ccc(Cl)cc2)CC1 (stereo unspecified)	16.79	7.24	2.66	7.5	0.11	-12.08
CC1(C)CC(=O)C(CC(=O)c2ccccc2)=C(NNC(=N)N)C1	1.47	8.18	4.18	-0.42	5.62	-4.09
CC(=O)NC1=C/C(=C\[N+](=O)[O-])C=C1O	-1.13	0.39	10.35	11.59	0.53	-2.2
